From PubChem BioAssay (NCATS)
Inconclusive results are not listed. A number with no mark means an inactive call. Calls follow the shape of the dose curve; as a rule, active = well fitted curve in the direction sought with a large enough effect; inconclusive = small, poorly fitted or top-dose-only effect, or another doubt; inactive = no such curve, though single readings can be large; an effect the other way counts as inactive or inconclusive.

Target: Protein phosphatase 1D (Homo sapiens) (UniProt O15297)
Experiment: RapidFire Mass Spectrometry qHTS Assay for Modulators of WT P53-Induced Phosphatase 1 (WIP1) (AID 1347424);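 also: amount of dephosphorylated VEPPL-S-QETFS peptide product formed by WIP1; plate controls were DMSO wells for no effect and GSK830371 inhibitor control at 10 µM for full effect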
Settings: WIP1 dephosphorylation of phosphopeptide, RapidFire MS; series mostly up to 63 µM; activity change, negative = inhibition: at the top concentration
Outline: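 10 nM WIP1 + cpd, 1 h RT; + 2 uM VEPPL-pS-QETFS, 5 min RT; stop 0.5% formic acid; labelled product standard 1 uM; RapidFire MS. Buffer 50 mM Tris pH 7.5, 30 mM MgCl2, 1 mM TCEP.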

Chain of Protein phosphatase 1D (Homo sapiens) (O15297 whole entry, looked up): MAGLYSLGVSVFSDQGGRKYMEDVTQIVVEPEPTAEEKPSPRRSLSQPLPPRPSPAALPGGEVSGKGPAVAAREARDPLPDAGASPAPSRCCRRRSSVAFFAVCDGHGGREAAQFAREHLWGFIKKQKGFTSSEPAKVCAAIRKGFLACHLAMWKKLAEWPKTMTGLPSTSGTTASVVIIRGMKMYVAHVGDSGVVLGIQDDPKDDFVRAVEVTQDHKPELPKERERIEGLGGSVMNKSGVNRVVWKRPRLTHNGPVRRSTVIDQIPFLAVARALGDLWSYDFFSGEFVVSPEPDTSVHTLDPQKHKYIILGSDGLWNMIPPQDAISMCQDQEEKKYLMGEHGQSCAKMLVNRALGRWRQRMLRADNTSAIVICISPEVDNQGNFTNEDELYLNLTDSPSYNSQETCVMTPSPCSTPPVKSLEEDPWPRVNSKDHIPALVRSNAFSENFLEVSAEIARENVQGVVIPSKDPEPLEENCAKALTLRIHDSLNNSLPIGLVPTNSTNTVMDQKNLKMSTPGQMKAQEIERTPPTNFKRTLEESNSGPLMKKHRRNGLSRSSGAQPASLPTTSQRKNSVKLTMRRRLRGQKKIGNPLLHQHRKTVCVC

SMILES	activity change, negative = inhibition
CCCOC(=O)c1ccccc1	3.44%
CN(C)CCCO[C@@H]1[C@H]2OC(C)(C)O[C@H]2O[C@@H]1C(O)CO (stereo partly drawn)	-4.26%
COc1ccccc1O	-1.34% [at 128 µM]
CC12CCC(CC1)C(C)(C)O2	8.39%
O=C(O)CC(O)C(=O)O (stereo not drawn)	20.7%
CC1(C)OC(=O)NC1=O	-7.27%
CC[C@@]1(c2ccccc2)NC(=O)N(C)C1=O	19.1%
O=Cc1ccccc1C=O	-3.16%
CC1(C)S[C@@H]2[C@H](NC(=O)Cc3ccccc3)C(=O)N2[C@H]1C(=O)O (tested in a mixture with another compound)	-17.7%
Oc1ccc(C(O)CNCCCCCCNCC(O)c2ccc(O)c(O)c2)cc1O (stereo not drawn)	-9.52%
CC/C=C(\C(=O)N[C@@H]1C(=O)N2C(C(=O)OCOC(=O)C(C)(C)C)=C(COC(N)=O)CS[C@H]12)c1csc(N)n1	-23.3%
N[C@@H](CSCCCO)C(=O)O	10.3% [at 26.6 µM]
CCOC(=O)[C@H](CCc1ccccc1)N[C@@H](C)C(=O)N1C(=O)N(C)C[C@H]1C(=O)O	2.79%
CCCCN(CCCC)CCCOC(=O)c1ccc(N)cc1	7.56%
CCOc1ccc2ccccc2c1C(=O)N[C@@H]1C(=O)N2[C@@H]1SC(C)(C)[C@@H]2C(=O)O	-28.9%
CN1CCOC(c2ccccc2)c2ccccc2C1 (stereo not drawn)	7.66%
C[C@@H]1CCN(C(=O)[C@H](CCCN=C(N)N)NS(=O)(=O)c2cccc3c2NC[C@H](C)C3)[C@@H](C(=O)O)C1	18.8%

SMILES	activity change, negative = inhibition
COc1cc(C(=O)N2CCOCC2)cc(OC)c1OC	-5.28%
O=C1OC(OC(=O)c2cccnc2Nc2cccc(C(F)(F)F)c2)c2ccccc21 (stereo not drawn)	-8.56%
O=C(O)COc1nn(Cc2ccccc2)c2ccccc12	-2.5%
NCC(=O)CCC(=O)O	5.74%
CC1=C(C/C=C(\C)CCC[C@H](C)CCC[C@H](C)CCCC(C)C)C(=O)c2ccccc2C1=O	21.1%
Oc1cn2c(n1)Nc1ccc(Cl)c(Cl)c1C2	7.18% [at 26.6 µM]
CC(O)CN(CCN(CC(C)O)CC(C)O)CC(C)O (stereo not drawn)	2.83%
COc1ccc2cc1Oc1cc3c(cc1OC)CC[N+](C)(C)[C@H]3Cc1ccc(cc1)Oc1c(OC)c(OC)cc3c1[C@@H](C2)[N+](C)(C)CC3	10.5%
CC(=O)Oc1c(C)c(C)c2c(c1C)CC[C@@](C)(CCC[C@H](C)CCC[C@H](C)CCCC(C)C)O2	2.82%
N[C@@H](CSSC[C@H](N)C(=O)O)C(=O)O	-0.373% [at 0.505 µM]
N[C@H](C(=O)O)c1ccc(O)cc1	1.48% [at 26.6 µM]
O=S(=O)(O)NC1CCCCC1	-4.18%
Cc1cccc(C)c1NC(=O)CN(CC(=O)O)CC(=O)O	-1.33%
CCC(=O)Nc1ccc(O)cc1	21%
CC1CC(OC(=O)C(O)c2ccccc2)CC(C)(C)N1C (stereo not drawn)	0.93%
CC(C)(C)C(=O)NCCCC(=O)O	-0.39%
CC1(C)CO[C@@H](CC(=O)O)CN1	-0.157%

Target: Protein phosphatase 1D (Homo sapiens) (UniProt O15297)
Experiment: Rhodamine-PBP qHTS Assay for Modulators of WT P53-Induced Phosphatase 1 (WIP1) (AID 1347425); also: % of control where 0% means no effect
Settings: recombinant WIP1, Rhodamine-PBP phosphate fluorescence, real-time; series mostly up to 57.5 µM; activity change, negative = inhibition: at the top concentration
Outline: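 The read-out is the change in Rhodamine-PBP fluorescence (f1 - f0, ex 525/em 598 nm) as Pi is released, read each minute for 11 min. Final reaction: 5 nM WIP1, 10 uM phosphopeptide VEPPL-pS-QETFS, 10 uM Rh-PBP, 50 mM Tris-HCl pH 7.5, 30 mM MgCl2. Compound was preincubated with enzyme for 1 hour at room temperature.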

SMILES	activity change, negative = inhibition
CCCOC(=O)c1ccccc1	-0.897%
CN(C)CCCO[C@@H]1[C@H]2OC(C)(C)O[C@H]2O[C@@H]1C(O)CO (stereo partly drawn)	11%
COc1ccccc1O	14.1% [at 116 µM]
CC12CCC(CC1)C(C)(C)O2	12.5%
O=C(O)CC(O)C(=O)O (stereo not drawn)	0.897%
CC1(C)OC(=O)NC1=O	-7.14%
CC[C@@]1(c2ccccc2)NC(=O)N(C)C1=O	10.3%
O=Cc1ccccc1C=O	23%
CC1(C)S[C@@H]2[C@H](NC(=O)Cc3ccccc3)C(=O)N2[C@H]1C(=O)O (tested in a mixture with another compound)	-1.69%
Oc1ccc(C(O)CNCCCCCCNCC(O)c2ccc(O)c(O)c2)cc1O (stereo not drawn)	-7.93%
CC/C=C(\C(=O)N[C@@H]1C(=O)N2C(C(=O)OCOC(=O)C(C)(C)C)=C(COC(N)=O)CS[C@H]12)c1csc(N)n1	-16.6%
N[C@@H](CSCCCO)C(=O)O	2.01% [at 23.8 µM]
CCOC(=O)[C@H](CCc1ccccc1)N[C@@H](C)C(=O)N1C(=O)N(C)C[C@H]1C(=O)O	6.26%
CCCCN(CCCC)CCCOC(=O)c1ccc(N)cc1	11%
CCOc1ccc2ccccc2c1C(=O)N[C@@H]1C(=O)N2[C@@H]1SC(C)(C)[C@@H]2C(=O)O	-27.5%
CN1CCOC(c2ccccc2)c2ccccc2C1 (stereo not drawn)	0%
C[C@@H]1CCN(C(=O)[C@H](CCCN=C(N)N)NS(=O)(=O)c2cccc3c2NC[C@H](C)C3)[C@@H](C(=O)O)C1	16.7%

SMILES	activity change, negative = inhibition
COc1cc(C(=O)N2CCOCC2)cc(OC)c1OC	3.34%
O=C1OC(OC(=O)c2cccnc2Nc2cccc(C(F)(F)F)c2)c2ccccc21 (stereo not drawn)	-6.35%
O=C(O)COc1nn(Cc2ccccc2)c2ccccc12	0.179%
NCC(=O)CCC(=O)O	-0.538%
CC1=C(C/C=C(\C)CCC[C@H](C)CCC[C@H](C)CCCC(C)C)C(=O)c2ccccc2C1=O	4.2%
Oc1cn2c(n1)Nc1ccc(Cl)c(Cl)c1C2	15.1% [at 23.8 µM]
CC(O)CN(CCN(CC(C)O)CC(C)O)CC(C)O (stereo not drawn)	11.7%
COc1ccc2cc1Oc1cc3c(cc1OC)CC[N+](C)(C)[C@H]3Cc1ccc(cc1)Oc1c(OC)c(OC)cc3c1[C@@H](C2)[N+](C)(C)CC3	11.7%
CC(=O)Oc1c(C)c(C)c2c(c1C)CC[C@@](C)(CCC[C@H](C)CCC[C@H](C)CCCC(C)C)O2	-6.93%
N[C@@H](CSSC[C@H](N)C(=O)O)C(=O)O	14.5% [at 0.575 µM]
N[C@H](C(=O)O)c1ccc(O)cc1	6.1% [at 23.8 µM]
O=S(=O)(O)NC1CCCCC1	13.1%
Cc1cccc(C)c1NC(=O)CN(CC(=O)O)CC(=O)O	6.14%
CCC(=O)Nc1ccc(O)cc1	-0.395%
CC1CC(OC(=O)C(O)c2ccccc2)CC(C)(C)N1C (stereo not drawn)	1.16%
CC(C)(C)C(=O)NCCCC(=O)O	6.57%
CC1(C)CO[C@@H](CC(=O)O)CN1	12.9%
